Among the test systems are NCI-H23 lung; NCI-H226 lung; NCI-H322M lung; HOP-62 NSCLC; NCI-H460 lung; HOP-92 NSCLC; NCI-H522 lung; A549/ATCC NSCLC; 786-0 renal; COLO 205 colon; DU-145 prostate; K-562 leukemia; MALME-3M melanoma; MDA-MB-231 breast; RXF 393 renal; SF-268 CNS; SF-295 CNS; SF-539 CNS; UACC-257 melanoma; M14 melanoma.
What all share (assay): NCI-60 one-dose screen, 48 h (100 = growth as untreated, 0 = no growth, -100 = all killed)
Settings in all cases: 10 µM unless noted

SMILES strings stand for the structures. The panel holds about 83,000 compounds, 20% with a hit somewhere; the sample as a whole holds those more often.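 Cell lines were cultured in 96-well plates, exposed to a single compound concentration, and assessed for percent growth 48 hours later.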 Values without a mark were called inactive. Calls of active or inactive are those of the source. How the source made its calls: active means growth percent below 10; inactive means the rest.

`COc1cc(C=O)ccc1Oc1ccc([N+](=O)[O-])cc1[N+](=O)[O-]`: the growth was 95.6% in the assay with NCI-H23 lung; 99.9% in the assay on NCI-H226 lung; 104% in the assay with NCI-H322M lung; 94.2% in the assay on HOP-62 NSCLC; 104% in the assay on NCI-H460 lung; 78.8% with HOP-92 NSCLC. The growth in the assay on NCI-H522 lung is 94.3%; in the assay on A549/ATCC NSCLC, 88.4%; in the assay with 786-0 renal it was 102%; with COLO 205 colon it was 108%; in the assay with DU-145 prostate, 110%; in the assay on K-562 leukemia, 97.3%. In addition, the growth in the assay on MALME-3M melanoma was 114%; in the assay with MDA-MB-231 breast, 104%; in the assay with RXF 393 renal, 111%; in the assay on SF-268 CNS, 102%; in the assay with SF-295 CNS, 108%; in the assay with SF-539 CNS, 107%. For the same compound, the growth in the assay on UACC-257 melanoma is 90%; in the assay on M14 melanoma it was 102%.

As to `COc1ccc(/C(C)=C(\c2ccc(OCCN3CCCCCC3)cc2)c2ccc(OC(=O)C3CCCCC3)cc2)cc1`, the growth with NCI-H23 lung was -74% (active); with NCI-H226 lung, -62.4% (active); with NCI-H322M lung, 5.75% (active); with HOP-62 NSCLC, -73.4% (active); in the assay on NCI-H460 lung, -65.6% (active); with HOP-92 NSCLC it was -88.9% (active). For the same compound, the growth in the assay with NCI-H522 lung is -67.6% (active); in the assay on A549/ATCC NSCLC it was -32.9% (active); in the assay with 786-0 renal, -84.2% (active); in the assay with COLO 205 colon, -63% (active); in the assay with DU-145 prostate, -12.1% (active); in the assay with K-562 leukemia, -23.5% (active). Also, the growth was -81.2% (active) in the assay on MALME-3M melanoma; -84.1% (active) in the assay with MDA-MB-231 breast; -83.1% (active) in the assay with RXF 393 renal; -30.6% (active) in the assay on SF-268 CNS; -90.3% (active) in the assay on SF-295 CNS; -85.4% (active) with SF-539 CNS. Also, the growth is -71.4% (active) in the assay on UACC-257 melanoma and -70.4% (active) in the assay on M14 melanoma.

In the case of `Cn1cc(-c2csc(-c3cn(CCOC(N)=O)c4ccccc34)n2)c2cccnc21`, the growth in the assay on NCI-H23 lung was 81.2%; in the assay on NCI-H226 lung it was 86.4%; with NCI-H322M lung, 90.8%; in the assay with HOP-62 NSCLC it was 74.5%; in the assay with NCI-H460 lung, 82.4%; with HOP-92 NSCLC, 83.1%. In addition, the growth in the assay with NCI-H522 lung was 24.2%; in the assay on A549/ATCC NSCLC it was 67.4%; in the assay with 786-0 renal, 87.4%; in the assay with COLO 205 colon it was 77.6%; in the assay with DU-145 prostate, 103%; in the assay on K-562 leukemia, 27.3%. Moreover, the growth in the assay on MALME-3M melanoma is 66.4%; with MDA-MB-231 breast, 80.4%; in the assay on RXF 393 renal it was 91.4%; in the assay with SF-268 CNS it was 95.8%; with SF-295 CNS it was 86.2%; in the assay with SF-539 CNS it was 92.7%. The values for the growth in the assay on UACC-257 melanoma and in the assay on M14 melanoma were 88% and 71.1%, respectively.

As for `CN(Cc1ccccc1)c1nc(Cl)c(C2CC(c3ccc4c(c3)OCO4)=NN2c2cc(Cl)cc(Cl)c2)s1` (stereo not given), the growth was 96.2% in the assay with NCI-H23 lung; 102% in the assay on NCI-H226 lung; 99.9% in the assay with NCI-H322M lung; 89.2% in the assay with HOP-62 NSCLC; 103% with NCI-H460 lung; 99% with HOP-92 NSCLC. The growth was 94.2% in the assay with NCI-H522 lung; 90.7% in the assay on A549/ATCC NSCLC; 90% with 786-0 renal; 93.6% in the assay with COLO 205 colon; 101% in the assay on DU-145 prostate; 90.2% with K-562 leukemia. Also, the growth in the assay on MALME-3M melanoma was 95%; in the assay on MDA-MB-231 breast it was 101%; in the assay on RXF 393 renal it was 109%; in the assay on SF-268 CNS, 94.8%; with SF-295 CNS, 93.8%; in the assay with SF-539 CNS, 103%. Besides, the growth with UACC-257 melanoma was 106%; in the assay with M14 melanoma it was 99.5%.

As for `N=c1c2c(-c3ccccc3)c(-c3ccccc3)oc2ncn1NC(=O)c1cccnc1`, the growth in the assay with NCI-H23 lung is 93.2%; in the assay on NCI-H226 lung, 108%; in the assay on NCI-H322M lung, 98.7%; with HOP-62 NSCLC, 102%; with NCI-H460 lung, 105%; in the assay with HOP-92 NSCLC, 91%. Further, the growth in the assay on NCI-H522 lung was 95.1%; in the assay on A549/ATCC NSCLC, 103%; with 786-0 renal it was 99%; with COLO 205 colon, 115%; in the assay with DU-145 prostate, 106%; in the assay with K-562 leukemia, 87.8%. In addition, the growth in the assay with MALME-3M melanoma was 114%; with MDA-MB-231 breast, 102%; with RXF 393 renal it was 117%; in the assay with SF-268 CNS it was 106%; in the assay with SF-295 CNS, 101%; with SF-539 CNS, 97.2%. Further, the growth in the assay on UACC-257 melanoma and with M14 melanoma was 105% in each case.

For the compound `O=C(Nc1ccc2ncsc2c1)c1csc(Nc2ccc3[nH]ncc3c2)n1`, the growth with NCI-H23 lung is 62%; in the assay on NCI-H226 lung, 59%; with NCI-H322M lung, 51.5%; in the assay on HOP-62 NSCLC it was 61.7%; in the assay on NCI-H460 lung it was 19.5%; in the assay on HOP-92 NSCLC, 67.5%. Further, the growth was 24.7% with NCI-H522 lung; 44.3% in the assay on A549/ATCC NSCLC; 42.8% in the assay on 786-0 renal; 31.2% with COLO 205 colon; 35.5% in the assay on DU-145 prostate; 28.1% in the assay on K-562 leukemia. The growth with MALME-3M melanoma is 57.1%; in the assay with MDA-MB-231 breast, 62.9%; with RXF 393 renal, 13.9%; in the assay with SF-268 CNS it was 55.8%; in the assay with SF-295 CNS, 25.5%; in the assay with SF-539 CNS, 22.9%. The results for the growth with UACC-257 melanoma and in the assay with M14 melanoma were 63.8% and 25.2%, respectively.

The record behind these values is PubChem BioAssay (NCI).
